From PubChem BioAssay (NCI)
This is part of a sample that, as a whole, favours compounds with a hit. Of some 83,000 tested, about 20% had one in any assay.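 Percent growth is the endpoint: 0 to 100 indicates growth inhibition (40 means 60% inhibition), 0 means no net growth, and negative values indicate cell death.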 Values without a mark were called inactive. Active and inactive are the calls of the source.

These compounds were tested on TK-10 renal (assay: NCI-60 one-dose screen, 48 h (100 = growth as untreated, 0 = no growth, -100 = all killed)). Conditions: 10 µM unless noted.
Procedure: Growth inhibition of the TK-10 human tumor cell line is measured as a screen for anti-cancer activity. Cells are grown in 96 well plates and exposed to the test compound for 48 hours. Compounds are tested at a single concentration, which is 10^-5 M for most compounds. The reported endpoint is percent growth (GI% or GIPRCNT), where numbers from 0 - 100% represent growth inhibition, and numbers from -100% - 0 represent cell death. For example, a value of 40 represents 60% growth inhibition. A value of 0 means no net growth occurred over the course of the experiment. A value of -40 indicates 40% of cells at the beginning of the experiment died by the end of the experiment. A value of -100 means all cells are dead at the end of the experiment.
NCI-60 Human Tumor Cell Lines Screen was performed using the standard one-dose NCI protocol, which is described in more detail at https://dtp.cancer.gov/discovery_development/nci-60/default.htm.
Compounds with GIPRCNT values below 10 were considered active. Activity score was based on GIPRCNT using the following formula: […]
Score is 0 for GIPRCNT values of 100 or above, 50 for GIPRCNT values of 0, and 100 for GIPRCNT values of -100.

Compound | growth
COc1ccc(-c2cc(-c3cccnc3)nc3sc4c(=O)n(-c5ccc(C)cc5)nnc4c23)cc1OC | 115%
C/C(=C(/c1ccc(O)cc1)c1ccc(OCCN2CCCC2)cc1)c1ccccc1 | 79.6%
CC(C)n1cc2c(N)ncnc2n1 | 96.6%
COc1c2ccccc2c(OC)c2[nH]c(=O)ccc12 | 110%
CCCCN(CCCC)Cc1c(C)[nH]c2cc(OC)ccc2c1=O | 104%
O=c1c(/C=C/c2ccco2)nnc(SCCN2CCOCC2)n1/N=C/c1ccc([N+](=O)[O-])cc1 | 154%
CCCNc1nc(SC)nc(-c2cccc(N)c2)c1C#N | 150%
CCN(CC)Cc1cc(Nc2c3ccccc3nc3cc(Cl)ccc23)ccc1O | -65.6% (active)
N#Cc1c(N)nc(N)nc1Nc1ccc(Br)cc1 | 125%
O=C(NCc1cccc(C(F)(F)F)c1)[C@H](CCC(=O)N1CCN(C2CCCCC2)CC1)N1C(=O)[C@@H](N2C(=O)OC[C@@H]2c2ccccc2)[C@H]1/C(Cl)=C/c1ccccc1 | 40.8%
CN1CCCCC1CCN1c2ccccc2Sc2ccc(Br)cc21 (stereo not given) | 72.3%
COc1ccc(C(=O)COc2ccc(/C=C3\Oc4ccc(Cl)cc4C3=O)cc2)cc1 | 105%
c1ccc2sc(SCCCn3ccnc3)nc2c1 | 84.2%
CC/C=C\C[C@H](F)C/C=C1/C(=O)C=C[C@@H]1C/C=C\CCCC(=O)O | 128%
COCCCNc1nc(NC(=O)c2ccc(F)cc2C)cc(-c2cccnc2)n1 | 111%
Cc1ccc(/C=C2\Oc3cc(OCC(=O)c4ccc(Cl)cc4)ccc3C2=O)cc1 | 130%
Nc1cc(-c2nc3sccn3c2-c2ccnc(NCCCNS(=O)(=O)c3ccc(F)cc3)n2)ccc1F | 98.3%
Cc1ccc(S(=O)(=O)n2cc(-c3csc(-c4cn(C)c5ncccc45)n3)c3ccccc32)cc1 | 91.3%
Cc1cc(Nc2nc(-c3cccnc3)nc3ccccc23)n[nH]1 | 59.8%
OCCNCCNc1c2ccccc2nc2ccccc12 | 82.7%

Compound | growth
CC1CN(C(C)C)C(=S)N(c2ccccc2)C1=O (stereo not given) | 112%
O=C1/C(=C/c2ccc(Cl)c(Cl)c2)CN(C(=O)CCN2CCC(=NO)CC2)C/C1=C\c1ccc(Cl)c(Cl)c1 | -88.9% (active)
O=C1/C(=C/c2ccc(Cl)cc2Cl)CN(S(=O)(=O)c2ccccc2)C/C1=C\c1ccc(Cl)cc1Cl | -22.2% (active)
CNC(=O)c1cc(Oc2ccc3nc(NC(=O)Nc4ccc(CN5CCOCC5)c(C(F)(F)F)c4)sc3c2)ccn1 | 43.9%
CCN(CC)CCC(=O)c1ccc(OC)c2ccccc12 | 60.1%
CCCCCCCCCCNC(=O)CCl | 83.8%
COc1ncc(-c2ccc3ncnc(Nc4cccc(Cl)c4)c3c2)cc1NS(C)(=O)=O | -11.1% (active)
COc1ccc(/C=C/C(=O)c2c(O)c(C)c(O)c3c2OC2=CC(O)=C(C(C)=O)C(=O)[C@]23C)cc1 | -9.84% (active)
COc1ccc(C/C(C)=C(\c2ccc(Cl)cc2)c2ccc(OCCN3CCCCCC3)cc2)cc1 | 90.3%
CCCCCCCCCCCCCC1=NCCN1CCO | 123%
CCCCCCCCCCCCCCCCCCNC(=O)[C@H]1CSC(c2ccc(F)c(OC)c2)N1 (stereo not given in full) | 6.86% (active)
COC(/C=C/c1ccc([N+](=O)[O-])cc1)OC | 103%
COc1ccc(-c2c(C)noc2-c2ccc(O)cc2O)cc1 | 99.8%
COc1ccc(S(=O)(=O)NCCNc2nccc(-c3c(-c4cccc(N)c4)nc4sccn34)n2)cc1 | 115%
O=C(Nc1ccc(Nc2cc(Nc3ccccc3)ncn2)cc1)Nc1cc(C(F)(F)F)ccc1F | 89.5%
O=C1c2cc3c(cc2-c2c1c1cc(F)c(F)cc1c(=O)n2C[C@H](O)CO)OCO3 | -27.6% (active)
O=C1c2cc3c(cc2-c2c1c1cc(Cl)c(Cl)cc1c(=O)n2C[C@H](O)CO)OCO3 | -28% (active)
COc1ccc(C(=O)c2sc3nc4c(c(C(F)(F)F)c3c2N)CN(C(C)=O)CC4)cc1OC | 86%
Nc1cccc(-c2nc3sccn3c2-c2ccnc(NCCCNS(=O)(=O)c3ccc(C(F)(F)F)cc3)n2)c1 | 47.5%
O=c1c2cccc3c(NC4CCCCC4)ccc(c32)c2nc3ccccc3n12 | 77.4%
